The structures appear in SMILES notation. For some of these results: Measured potencies and affinities stand elsewhere. Results filed as inconclusive are left out. The list shows a part of the results. Calls of active or inactive are those of the source.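 Rule for the calls, unless noted: active = signal-lowering compounds whose fitted half-maximal concentration is at or below twice the top tested dose in every run; inconclusive = runs disagree, flat 30 to 70% inhibition, or poor curve fit; inactive = the rest.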

The first experiment is described as follows: small-molecule DNA binding by polarization – biochemical, fluorescence polarization, cherry-pick, counter-screen for EWS/Fli inhibitor project, dose response (AID 720586;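 active = fitted curve reaches a 35% signal fall AC35 below twice the sample's top valid tested dose, actives reach about 48 µM in these data; inactive = the rest, including activity in the rising direction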;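 note: lower polarization ratio signals compound binding to DNA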). The conditions noted are these: salmon sperm DNA acridine orange fluorescence polarization; series mostly up to 68 µM.
`C[C@H]1CN([C@@H](C)CO)C(=O)Cc2cc(NC(=O)C3CC3)ccc2O[C@H]1CN(C)S(=O)(=O)c1ccc(Cl)cc1`: the AC35 entry was “inactive”. Regarding `CCC(C)Cn1c(O)cc2nn(-c3nc4ccccc4s3)c(=O)c-2c1C` (stereo not given), the AC35 is 48.3 µM (active).

As for `CCOc1cc2[nH]c(=S)n(Cc3ccc(C(=O)N4CCN(C)CC4)cc3)c(=O)c2cc1OCC`, the AC35 result is “inactive”. The same measure, in the same setting: the entry for `COC(=O)Cc1[nH]n(-c2nc3ccccc3s2)c(=O)c1C(C)=Nc1ccc(OC)cc1` is “inactive”.

For `Cc1ccc(S(=O)(=O)Nc2ccc3c(c2)C(=O)N([C@@H](C)CO)C[C@@H](C)[C@@H](CN(C)Cc2ccc(C(=O)Nc4ccccc4N)cc2)O3)cc1`, the AC35 entry was “inactive”. The same measure, in the same setting: the result for `COc1ccc(Nc2ncnc3ccc(Br)cc23)c(OC)c1` reads “inactive”; that for `C[C@H](CO)N1C[C@H](C)[C@H](CN(C)CC2CCCCC2)Oc2ccc(NC(=O)CCCCCC(=O)Nc3ccccc3N)cc2CC1=O`, “inactive”; that for `CCn1c(/C=N/NC(=O)c2ccc(OC)cc2)nc2ccccc21`, “inactive”. As to `Cc1ccc(C)c(S(=O)(=O)N2CCN(c3ncnc4sccc34)CC2)c1`, the AC35 entry was “inactive”. The same measure, in the same setting: the result for `OCCN1CCN(C(=S)c2ccc(-c3ccccc3)cc2)CC1` reads “inactive”.

As to `COc1ccc(-c2nc3c(s2)CCc2onc(-c4ccc(OC)cc4)c2-3)cc1`, the AC35 result is “inactive”. In the case of `COc1ccc(OC)c(Cc2cnc3nc(N)nc(N)c3c2C)c1`, the AC35 result was “inactive”. On to `N#C[C@@H]1[C@H](c2ccc(C#Cc3cccc(F)c3)cc2)[C@@H](CO)N1C(=O)C1CCCC1`, for which the AC35 entry is “inactive”.

With `C(=N\Nc1ccc2ccccc2n1)/c1ccc2c(c1)OCO2`, the AC35 entry was “inactive”.

A further experiment in a line: CMV-driven luciferase expression suppression in HEK293 – cell-based, luminescence, dry powder, counter-screen for Pax8 inhibitor project, dose response (AID 743020).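 Note: HEK293 cells stably expressing the CMV luciferase reporter.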 The conditions noted are these: HEK293 CMV-luciferase reporter, SteadyGlo luminescence, 24 h; series mostly up to 35 µM.
`CCOC(=O)Nc1ccc2c(c1)N(C(=O)CCN(CC)CC)c1ccccc1S2=O` (stereo not given): the call was inactive. As to `CCOC(=O)c1c(C)[nH]c2c1-c1ccccc1C(=O)C2=O`, the molecule was called inactive. On to `Cc1cnc(NC(=O)c2ccc3c(c2)OCCO3)s1`, for which the molecule was classed as inactive. The same measure, in the same setting: the entry for `COc1ccc(-c2nc3c(c(SCC(=O)Nc4cccc(O)c4)n2)Cc2c(CO)cnc(C)c2O3)cc1` is “inactive”.

Consider `COC(=O)[C@]12CCCCC=C1N(Cc1ccc(Cl)cc1Cl)C(=O)[C@H](CC(=O)N1CCN(C(=O)c3ccco3)CC1)C2`, for which the molecule was classed as inactive. Consider `Nc1nc(=S)c2[nH]cnc2[nH]1`, for which the molecule was classed as inactive. Take `Cn1ncc2c(O/N=C(\N)c3ccc(C(F)(F)F)cc3)ncnc21`: the call was inactive. Turning to `CCOc1ccc(C(CN2CCOCC2)C(C)=O)cc1OC` (stereo not given), the outcome was inactive. Same read-out and setting: the entry for `COc1ccccc1C(=O)Nc1nc2ccccc2[nH]1` is “inactive”; for `S=c1sc2c(Cl)ncnc2n1-c1ccccc1` it is “inactive”; for `COc1cc(OC)c2c(-c3cccc(-c4ccc(OC)c(F)c4)c3)cc(=O)oc2c1` it is “inactive”.

With `Cc1cccc(N(Cc2cc(=O)[nH]c3ccccc23)C(=O)CCl)c1`, the outcome was inactive. On to `N#Cc1ccc(-c2ccc(C3[C@@H]4CN(C(=O)C5CC5)C[C@H]3N4)cc2)cc1` (stereo not given in full), for which the call was inactive. Same read-out and setting: the result for `C(=Cc1cnc2ccccc2n1)c1ccc2c(c1)OCO2` reads “inactive”; that for `Cc1ccc(-c2csc3ncnc(Sc4nnc(CN5CCCCCC5=O)o4)c23)cc1`, “inactive”.

Consider `O=C(Nc1ccccc1)NN(C(=O)CCl)c1ccccc1`, for which the molecule was classed as inactive. On the same count and under the same terms, the result for `CCOc1ccc(C(=O)C(CCC(CN(C)C)C(=O)c2ccc(OCC)cc2)CN(C)C)cc1` (stereo not given) reads “inactive”. Same read-out and setting: the result for `O=C(NC1CCCCC1)C(c1cccnc1)N(C(=O)CCl)c1ccc(F)cc1` (stereo not given) reads “inactive”. Same read-out and setting: the result for `Cc1ccc(Cl)cc1N1CCN(C(=O)c2noc(C)c2[N+](=O)[O-])CC1` reads “inactive”; that for `COCCn1c(C)cc(C2=NNC(=NC3CC3)SC2)c1C`, “inactive”. In the case of `O=C(c1cc([N+](=O)[O-])ccc1N1CCOCC1)N1CCN(c2ccccc2)CC1`, the call was inactive. For `COc1ccc(C2=NNC(=Nc3cc(S(=O)(=O)N(C)C)ccc3C)SC2)c(OC)c1`, the molecule was classed as inactive. Take `C=C(C)c1nc(Oc2ccccc2)nc(Oc2ccccc2)n1`: the result was inactive. On to `CCN(CC)S(=O)(=O)c1cc(NC(=O)Cn2ncc(Cl)c(Cl)c2=O)ccc1C`, for which the molecule was classed as inactive.

As to `O=C(NCc1cc(C(F)(F)F)ccc1Cl)c1cccc2c1C(=O)c1ccc(N3CCC(N4CCCCC4)CC3)cc1S2(=O)=O`, the molecule was classed as inactive. Still for that read-out and setting: the entry for `O=C(CCl)N(Cc1ccccc1)c1ccccc1` is “inactive”.
